The antibiotic and cytotoxicity screens of Wong et al. (2023)
Hit rate of the full screen: of about 39,000 compounds, about 1,500 (3.8%) were called active. Shown is part of a subset that was picked to be rich in actives.

tested on: HSkMC (human skeletal muscle cells); test: cytotoxicity call (relative viability < 0.9); conditions: 10 µM

Structure (SMILES) | cytotoxicity call
CCC1(O)C(=O)OCc2c1cc1n(c2=O)Cc2cc3c(CN(C)C)c(O)ccc3nc2-1.Cl (stereo not given) | inactive
O=C(C1=C[C@H](c2coc3ccccc3c2=O)C[C@H](OCCCCO)O1)N1CCN(Cc2ccc3c(c2)OCO3)CC1 | inactive
C[C@@H]1CN([C@@H](C)CO)C(=O)c2cc(NC(=O)Nc3ccc(F)cc3)ccc2O[C@@H](C)CCCCO[C@@H]1CN(C)CC1CCCCC1 | active
C[C@H](CO)N1C[C@H](C)[C@H](CN(C)C(=O)Cc2ccccn2)Oc2cc(-c3cccc(C(=O)N(C)C)c3)ccc2S1(=O)=O | inactive
CC[C@H](C)[C@@H]([C@@H](CC(=O)N1CCC[C@H]1[C@H](OC)[C@@H](C)C(=O)N[C@@H](Cc1ccccc1)c1nccs1)OC)N(C)C(=O)[C@@H](NC(=O)[C@H](C(C)C)N(C)C)C(C)C | active
C[C@H]1[C@H](C)CC[C@]2(C(=O)O[C@@H]3O[C@H](CO[C@@H]4O[C@H](CO)[C@@H](O[C@@H]5O[C@@H](C)[C@H](O)[C@@H](O)[C@H]5O)[C@H](O)[C@H]4O)[C@@H](O)[C@H](O)[C@H]3O)CC[C@]3(C)C(=CC[C@@H]4[C@@]5(C)C[C@@H](O)[C@H](O)[C@@](C)(CO)[C@@H]5[C@H](O)C[C@]43C)[C@H]12 | inactive
C[C@H]1CN([C@@H](C)CO)S(=O)(=O)c2ccc(-c3cccnc3)cc2O[C@@H]1CN(C)C(=O)c1cccc(F)c1 | inactive
Cc1c2occ(C(C)(C)C)c2cc2c3c(c(=O)oc12)CCCC3 | inactive
Cc1onc(-c2ccccc2)c1C(=O)NC1C(=O)N2C1SC(C)(C)C2C(=O)[O-].[Na+] (stereo not given) | inactive
O=C(Nc1ccc(-c2nc3cc(NC(=O)c4ccccc4[N+](=O)[O-])ccc3o2)cc1)c1ccccc1[N+](=O)[O-] | inactive
C[C@H](CO)N1C[C@H](C)[C@H](CN(C)Cc2ccc(-c3ccccc3)cc2)Oc2ccc(NC(=O)Nc3ccccc3)cc2CC1=O | inactive
COc1ccc(NC(=O)Nc2ccc3c(c2)C(=O)N([C@H](C)CO)C[C@H](C)[C@@H](CN(C)Cc2ccc(Oc4ccccc4)cc2)O3)cc1 | inactive
C[C@@H]1CN([C@H](C)CO)C(=O)c2ccccc2-c2ccccc2CO[C@@H]1CN(C)C(=O)Nc1cccc(C(F)(F)F)c1 | inactive
C[C@H]1CN([C@@H](C)CO)C(=O)Cc2cc(NC(=O)Nc3ccc(C(F)(F)F)cc3)ccc2O[C@@H]1CN(C)Cc1ccc(-c2ccccc2)cc1 | active
CSC1=NN(C)c2cnn(C)c(=O)c2S1 | inactive
O=C(C[C@@H]1CC[C@H]2[C@@H](COC[C@@H](O)CN2C(=O)c2ccc3c(c2)OCO3)O1)NCCN1CCCCC1 | inactive
C[C@H](CO)N1C[C@H](C)[C@@H](CN(C)Cc2cccc(C(=O)Nc3ccccc3N)c2)OCc2ccccc2-c2c(n(C)c3ccccc23)C1=O | inactive
C[C@@H]1CN([C@H](C)CO)C(=O)c2cccc(NC(=O)Nc3ccccc3)c2O[C@@H]1CN(C)Cc1ccc(C(F)(F)F)cc1 | inactive
C[C@H]1CN([C@@H](C)CO)C(=O)c2cccc(NC(=O)c3cnccn3)c2O[C@@H]1CN(C)CC1CCCCC1 | inactive
CN(C)S(=O)(=O)c1ccc(CN)cc1 | inactive

Structure (SMILES) | cytotoxicity call
CC(/C=C/C(=O)NO)=C\c1ccccc1OCc1cn(C[C@@H]2CCCN2S(=O)(=O)c2ccc(C)cc2)nn1 | inactive
C[C@H](CO)N1C[C@H](C)[C@@H](CN(C)Cc2ccc(Oc3ccccc3)cc2)Oc2c(NC(=O)Nc3cccc4ccccc34)cccc2C1=O | active
C[C@H](CO)N1C[C@H](C)[C@H](CN(C)Cc2ccc(Cl)c(Cl)c2)Oc2ccc(NS(=O)(=O)c3cccs3)cc2CC1=O | inactive
C[C@@H]1CCCCO[C@@H](CN(C)Cc2ccccc2)[C@H](C)CN([C@@H](C)CO)C(=O)c2cc(NC(=O)C3CCCCC3)ccc2O1 | inactive
CC(C)(C)[S@@](=O)N1Cc2cc(C(=O)NCc3ccc4c(c3)OCO4)nc(CCNS(=O)(=O)c3ccccc3)c2[C@H]1CCO | inactive
CO[C@H]1CN(C)C(=O)c2ccc(NS(C)(=O)=O)cc2OC[C@@H](C)N(C(=O)C2CCCCC2)C[C@H]1C | inactive
CC1(C)OC(=O)C2(C(=O)O1)[C@@H](c1ccc(-c3cccc(-c4ccc(C(=O)O)cc4)c3)cc1)CC(=O)C[C@H]2c1ccccc1 | inactive
Cc1noc(C)c1S(=O)(=O)Nc1ccc2c(c1)C(=O)N([C@@H](C)CO)C[C@@H](C)[C@H](CN(C)Cc1ccc(C(F)(F)F)cc1)OCCCC[C@H](C)O2 | inactive
Cc1noc(C)c1S(=O)(=O)N(C)C[C@H]1OCCCC[C@H](C)Oc2ccc(NC(=O)Nc3ccccc3)cc2C(=O)N([C@H](C)CO)C[C@H]1C | inactive
CC(C)NC(=O)Nc1cccc2c1O[C@@H](CN(C)S(=O)(=O)c1cccs1)[C@@H](C)CN([C@@H](C)CO)C2=O | inactive
C[C@@H]1CN([C@H](C)CO)C(=O)Cc2cc(NC(=O)Nc3ccc(C(F)(F)F)cc3)ccc2O[C@@H]1CN(C)CC1CCCCC1 | active
C[C@@H]1CN([C@@H](C)CO)C(=O)c2cccc(NC(=O)CCCCCC(=O)Nc3ccccc3N)c2O[C@H]1CN(C)Cc1ccc(-c2ccccc2)cc1 | inactive
C[C@@H]1CO[C@]2(O[C@H]3C[C@H]4[C@H]5C[C@H](O[C@H]6O[C@@H](C)[C@@H](O)[C@@H](O[C@@H]7O[C@@H](C)[C@H](O)[C@@H](O)[C@H]7O)[C@@H]6O)[C@H]6C[C@@H](O)CC[C@]6(C)[C@@H]5CC[C@]4(C)[C@H]3[C@@H]2C)[C@@H](O)C1 | inactive
C=CCNC(=O)CSc1nc(=O)cc(N)[nH]1 | inactive
COCCNC(=O)C[C@@H]1CC[C@H]2[C@@H](COc3ccc(NS(=O)(=O)c4ccc(Cl)cc4)cc3C(=O)N2C)O1 | inactive
Cc1ccc2sc(N(CCCN(C)C)C(=O)c3ccc(S(=O)(=O)N(C)C4CCCCC4)cc3)nc2c1C | active
C[C@H]1CN([C@@H](C)CO)C(=O)Cc2cc(NS(=O)(=O)c3cn(C)cn3)ccc2O[C@@H]1CN(C)S(=O)(=O)c1ccc(Cl)cc1 | inactive
C[C@H]1CCCCO[C@H](CN(C)Cc2ccccc2)[C@@H](C)CN([C@@H](C)CO)C(=O)c2cc(NC(=O)Nc3ccc(F)cc3)ccc2O1 | inactive
CCOC(=O)[C@H]1C/C=C/C[C@H](C(=O)OCC)C(=O)O[C@H]2[C@@H](OC)O[C@H](COC(=O)NCCCCCC(=O)NO)[C@@H](OC(=O)Nc3ccccc3)[C@@H]2OC1=O | inactive
C[C@@H]1CN([C@H](C)CO)C(=O)Cc2cc(NS(=O)(=O)c3ccccc3)ccc2O[C@@H]1CN(C)Cc1ccc(C(=O)O)cc1 | inactive

Structure (SMILES) | cytotoxicity call
CCS(=O)(=O)NCC[C@H]1CC[C@@H](NS(=O)(=O)c2ccccc2C)[C@@H](CO)O1 | inactive
COc1ccc(S(=O)(=O)Nc2ccc3c(c2)CC(=O)N([C@H](C)CO)C[C@@H](C)[C@@H](CN(C)C)O3)cc1 | inactive
COc1ccccc1CNC(=O)C[C@@H]1C[C@@H]2c3cc(NS(=O)(=O)c4ccc(F)cc4)ccc3O[C@@H]2[C@@H](CO)O1 | inactive
O=C(c1cn(Cc2cncn2Cc2ccc(Br)cc2)cc1-c1cccc2ccccc12)N1CCOCC1 | active
Cc1noc(C)c1NC(=O)Nc1ccc2c(c1)CC(=O)N([C@H](C)CO)C[C@H](C)[C@H](CN(C)S(=O)(=O)c1ccccc1)O2 | inactive
COc1cccc(S(=O)(=O)N(C)C[C@H]2Oc3ncc(-c4cccc(C(=O)N(C)C)c4)cc3C(=O)N([C@@H](C)CO)C[C@@H]2C)c1 | inactive
C[C@H]1CN([C@@H](C)CO)C(=O)c2cc(NC(=O)Nc3ccc(C(F)(F)F)cc3)ccc2O[C@H]1CN(C)Cc1ccc(C(F)(F)F)cc1 | active
CN1C(=O)c2cc(NC(=O)c3ccc(C(F)(F)F)cc3)ccc2OC[C@@H]2O[C@H](CC(=O)NC3Cc4ccccc4C3)CC[C@@H]21 | inactive
C[C@@H]1CN([C@H](C)CO)C(=O)c2cccc(NC(=O)C3CCOCC3)c2O[C@@H]1CN(C)C(=O)NC1CCCCC1 | inactive
Cc1ccc(F)cc1NC(=O)[C@@H](C)N | inactive
c1ccc(CCNc2ccnc3cc4ccccc4cc23)cc1 | active
COc1ccc(S(=O)(=O)Nc2ccc3c(c2)CC(=O)N([C@@H](C)CO)C[C@@H](C)[C@H](CN(C)Cc2ccc(Oc4ccccc4)cc2)O3)cc1 | inactive
C[C@H]1CN([C@@H](C)CO)C(=O)Cc2cc(NC(=O)Nc3ccc(C(F)(F)F)cc3)ccc2O[C@@H]1CN(C)C(=O)Nc1ccccc1 | inactive
C[C@H](CO)N1C[C@H](C)[C@@H](CN(C)Cc2ccncc2)OCCCC[C@H](C)Oc2ccc(NC(=O)Nc3ccc(C(F)(F)F)cc3)cc2C1=O | inactive
C[C@@H]1CCCCO[C@H](CN(C)C(=O)Nc2ccc(C(F)(F)F)cc2)[C@@H](C)CN([C@@H](C)CO)C(=O)c2cc(NC(=O)CCC(F)(F)F)ccc2O1 | inactive
O=C(C[C@@H]1C[C@@H]2c3cc(NC(=O)C4CCOCC4)ccc3O[C@@H]2[C@H](CO)O1)NCCN1CCCCC1 | inactive
C[C@@H]1CN([C@H](C)CO)C(=O)Cc2cc(NC(=O)c3ccncc3)ccc2O[C@@H]1CN(C)S(=O)(=O)c1ccc(F)cc1 | inactive
COc1cc([C@@H]2c3cc4c(cc3[C@@H](O[C@@H]3O[C@@H]5CO[C@@H](C)O[C@H]5[C@H](O)[C@H]3O)[C@H]3COC(=O)[C@H]23)OCO4)cc(OC)c1O | active
C[C@@H]1CN([C@H](C)CO)C(=O)c2cc(NC(=O)C3CCCCC3)ccc2O[C@H]1CN(C)Cc1ccc(Cl)c(Cl)c1 | inactive
C[C@@H]1CN([C@@H](C)CO)C(=O)c2cc(NC(=O)NC3CCCCC3)ccc2O[C@H]1CN(C)C(=O)Nc1cccc2ccccc12 | inactive
